Screening data as filed in PubChem BioAssay.
Pf growth 48h: inhibits P. falciparum growth in the first generation, 48 h. Potency, µM (highest dose often 28.7 µM), inactives show at the top dose activity change, negative = inhibition, actives largely listed as inhibitors. 5.9% of 310,000 active. P. falciparum luciferase growth in erythrocytes, 48 h. AID 504832; also: potency is read from the fitted curve at half-maximal effect; % is scaled to controls: 0 for no effect and ±100 for the full control effect
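Luciferase-expressing parasites in RBCs, 2% Hct / 0.1% parasitemia final; RPMI 1640 + 0.5% Albumax; 37 C, 5% CO2, one generation; luminescence read-out, lower signal = inhibition.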
HCMV inh: inhibitors of human cytomegalovirus; activity change, negative = inhibition, % at 57.5 µM; 4.5% of 410,000 active; HFF cells, HCMV-luciferase reporter, 72 h; active compounds read low; AID 1259415; in the data active = activity change below about -60%; inconclusive = no clear call, values can overlap the other calls; inactive = above about -39%; also: % is scaled to controls: 0 for no effect and ±100 for the full control effect
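Two-dose cell screen: HFF monolayers treated with compounds and infected with luciferase-expressing HCMV at 1 PFU/cell, 72 h at 37C, then lysed for luciferase measurement.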
Pf growth 96h: P. falciparum growth inhibition at 96 hour, primary screen for plastid delayed-death inhibitors. 6.9% of 320,000 active. P. falciparum luciferase reporter growth, 96 h. AID 504834. Potency, µM (top dose mostly 28.7 µM), inactives show at the highest dose activity change, negative = inhibition, hits mostly inhibitors; also: potency is read from the fitted curve at half-maximal effect; % is scaled to controls: 0 for no effect and ±100 for the full control effect
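Luminescence readout: decreased luciferase signal marks inhibited growth of reporter-expressing P. falciparum in infected red cells (2% hematocrit, 0.05% parasitemia final), exposed to compound two generations (96 h, 37 C, 5% CO2).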
HCV inh: blocks hepatitis C virus; Huh7.5.1 HCVcc-Cre infection, luciferase reporter, 44 h; Potency, µM (top dose mostly 41.8 µM), without a hit: at the top dose activity change, negative = inhibition, usual class: inhibitors; 3.4% of 340,000 active; also: potency is read from the fitted curve at half-maximal effect; % is scaled to controls: 0 for no effect and ±100 for the full control effect
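Antiviral activity was scored by luciferase reporter output from cells infected with HCVcc-Cre (~0.5 moi) in presence of compound, 44 h infection period, cells seeded 1,000/well 4 h prior.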
CHX counter: counter-screen hit for Shiga toxin inhibitors, cycloheximide | 12% of 300,000 active | AID 2314 | max response, % | cell reporter, cycloheximide protein synthesis inhibition counterscreen; in the data active = max response mostly above about 13%, no sharp cut-off; inactive = mostly below about 14%; also: read at 38.3 µM for the half of the compounds with a filed dose; 0% is about no effect
Shiga inhibitor: Shiga toxin inhibition; Vero cells, Shiga toxin protein synthesis inhibition reporter; inhibition, % at 38.7 µM; 9.2% of 290,000 active; AID 2315; in the data active = inhibition mostly above about 28%, no sharp cut-off; inactive = mostly below about 43%; also: 0% is about no effect
Starred values were filed as active, the others as inactive; u = inconclusive; x = no result given; + = active, no number. Only some compounds are listed: those with a hit (about 21% of all), similar ones and a draw of the others. Unless noted, calls follow the shape of the dose curve; as a rule, active = well fitted inhibition curve with a large enough effect; inconclusive = small, poorly fitted or top-dose-only effect, or another doubt; inactive = no such curve, though single readings can be large or run the other way.

SMILES | Pf growth 48h | HCMV inh | Pf growth 96h | HCV inh | CHX counter | Shiga inhibitor
O=C(Nc1ccn(CCCNCc2cccc3ccccc23)c(=O)n1)OCc1ccccc1 | x | -9 | x | x | x | x
O=C(COC(=O)/C=C/c1ccccc1Cl)NC(=O)NCc1ccccc1 | 23% | 0 | 3% | 24% | x | x
O=S(=O)(c1ccccc1Br)N(Cc1ccccc1)Cc1ccco1 | x | x | x | x | 8 | 12
COc1ccc(/C=N/NC(=O)c2ccccc2O)cc1Cn1nnc2ccccc21 | -11% | -20 | 8% | 15% | 22* | 50*
COc1ccc(C2=NN(CN3C(=O)C(=O)c4ccccc43)C(c3cccc([N+](=O)[O-])c3)C2)cc1 (stereo not drawn) | u | -15 | -22% | u | 13* | 117*
Cc1ccc(S(=O)(=O)c2c(N)n(CCC(C)C)c3nc4ccccc4nc23)cc1 | x | x | 13µM* | u | -3 | -11
CCN(CCCNC(=O)c1cc2c(=O)[nH]c3ccccc3c2s1)c1ccccc1 | x | -81* | x | x | x | x
Cc1cc(F)ccc1NC(=O)CCCN(C)S(=O)(=O)c1ccc(F)cc1 | 0% | 24 | 6% | -28% | -6 | 17
CC(CC(=O)NCc1ccccc1)C1CCCO1 (stereo not drawn) | 31% | 43 | x | 13% | 17* | 26*
Cc1[nH][nH]c(=O)c1N=Nc1ccccc1C#N | -18% | -6 | 23% | x | 50* | 40
CC1CCCCN1C(=O)C1CCN(S(=O)(=O)c2ccc(-n3cnnn3)cc2)CC1 (stereo not drawn) | u | -7 | u | 7% | -2 | 2
COC(=O)c1nn(-c2ccccc2)c2nnc(Cc3ccc(C)cc3)c(=O)n12 | 6% | -108* | -25% | -6% | 10 | -9
COc1ccc(-c2nc3c(c(=O)[nH]c(=O)n3Cc3ccccc3)n2CCO)cc1 | -5% | 2 | 24% | -10% | 12 | -18
Cc1oc2c(C)c3oc(=O)c(CCC(=O)O)c(C)c3cc2c1-c1ccccc1 | x | -10 | 14% | 18% | 0 | -5
Cc1cc(C(=O)CSc2nnc(-c3cccc(F)c3)n2N)c(C)n1Cc1ccc2c(c1)OCO2 | 12µM* | -84* | 17µM* | 13µM* | 3 | -4
O=C(CNC(=O)c1ccc(OC(F)F)cc1)Nc1cccc(S(=O)(=O)N2CCCC2)c1 | u | -28 | -73% | u | x | x
N#Cc1nc(Cc2ccccc2)oc1N1CCN(c2ccccc2)CC1 | -10% | -18 | -22% | 1% | 11 | 8
COc1ccc(-c2cc(C(F)(F)F)n3nc(C(=O)NCCCN4CCOCC4)cc3n2)cc1 | -17% | -21 | u | 11µM* | -1 | -11
O=C(CSc1nc(-c2ccc(F)cc2)cc(C(F)(F)F)n1)NCc1ccccc1 | x | -25 | x | x | x | x
Cc1cc2nc(-c3ccc(SCC(=O)Nc4ccc(S(=O)(=O)N5CCCC5)cc4)nc3)[nH]c2cc1C | u | 6 | u | u | 36* | 81*
CCCCCCCCOc1ccc(C(=O)O)cc1 | 86% | 18 | 36% | 6.3µM* | x | x
O=C(CN1CCC(C(=O)c2ccc(Cl)cc2)CC1)Nc1ccc2c(c1)OCCO2 | -20% | -31 | -19% | u | 17* | 30
Cc1nnsc1S(=O)c1ccc(Br)cc1 (stereo not drawn) | u | -63* | u | -16% | -5 | -13
CC1CCCC(NC(=O)NC(=O)COC(=O)c2ccc(O)cc2O)C1C (stereo not drawn) | 7.4µM* | -20 | u | -2% | x | x
CCOc1ccccc1-n1nnc(-c2nsc(NC(=O)c3ccc(C)cc3)n2)c1C | x | -75* | x | x | x | x
SMILES | Pf growth 48h | HCMV inh | Pf growth 96h | HCV inh | CHX counter | Shiga inhibitor
S=C(NCCc1ccccn1)Nc1ccccc1 | 14% | u | 54% | -18% | 22* | 34*
CCOc1ccc(NC(=O)C2CCN(S(=O)(=O)c3c(C)noc3/C=C/c3ccco3)CC2)cc1 | x | -78* | x | x | x | x
CC1CN(C(=O)c2cc(S(=O)(=O)N(C)c3ccc(F)cc3)ccc2Cl)CC(C)O1 (stereo not drawn) | -20% | -29 | -13% | 10µM* | 6 | -12
CC1=C(C(=O)NCCc2ccc(Cl)cc2)C2(CCCCC2)OC1=O | x | 0 | x | x | x | x
COc1ccc(CCNC(=O)CNC(=O)c2nn(-c3ccc(OC)c(OC)c3)c(=O)c3ccccc23)cc1OC | 9.3µM* | -18 | 60% | -11% | -2 | -4
Cc1ccc(NCC(=O)c2ccc([N+](=O)[O-])cc2)cc1 | u | x | u | -12% | 43* | 85*
N#CC1(NC(=O)COC(=O)c2cccc(-n3cnnn3)c2)CCCCC1 | 7% | -29 | 15% | 21% | x | x
C=CCNc1nnc(-c2ccncc2)s1 | 47% | -5 | 32% | 11% | 1 | 13
COc1cccc(NC(=O)c2cccc(C(=O)Nc3cccc(OC)c3)n2)c1 | 44% | -36 | u | x | 4 | -3
COc1ccc(NS(=O)(=O)c2cccc(C(=O)NCC(c3ccco3)N3CCCCC3)c2)cc1 (stereo not drawn) | u | -32 | u | -27% | x | x
CCOC(=O)CNc1ncnc2c1nnn2C | x | -25 | x | x | x | x
COc1ccccc1N1CCN(CC(O)COc2ccc(C)cc2C)CC1 (stereo not drawn) | -13% | x | 45% | -26% | 1 | -6
C=CCOc1c(OC)cc(Cl)cc1C1NC(=O)NC(C)=C1C(C)=O (stereo not drawn) | -18% | -10 | 3.3µM* | 8% | -1 | 5
O=C(COC(=O)c1ccc(S(=O)(=O)N2CCOCC2)cc1)NCc1cccs1 | 13% | 14 | -14% | 13% | -4 | -7
COc1cccc(NC(=O)CSc2nc3c([nH]c4ccccc43)c(=O)n2-c2cc(C)cc(C)c2)c1 | x | -30 | x | x | x | x
